# FBW7 activator = activators of human E3 ligase FBW7; Q969H0; AlphaScreen FBW7–phospho-cyclin E peptide binding, activator screen; normalized activity (activation), % at 26.1 µM; actives 0.13% (n = 650,000); in the data active means normalized activity above about 1.9%;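 further: purified mutant Fbw7 with reduced substrate affinity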
# Target sequence (Q969H0 whole entry, looked up): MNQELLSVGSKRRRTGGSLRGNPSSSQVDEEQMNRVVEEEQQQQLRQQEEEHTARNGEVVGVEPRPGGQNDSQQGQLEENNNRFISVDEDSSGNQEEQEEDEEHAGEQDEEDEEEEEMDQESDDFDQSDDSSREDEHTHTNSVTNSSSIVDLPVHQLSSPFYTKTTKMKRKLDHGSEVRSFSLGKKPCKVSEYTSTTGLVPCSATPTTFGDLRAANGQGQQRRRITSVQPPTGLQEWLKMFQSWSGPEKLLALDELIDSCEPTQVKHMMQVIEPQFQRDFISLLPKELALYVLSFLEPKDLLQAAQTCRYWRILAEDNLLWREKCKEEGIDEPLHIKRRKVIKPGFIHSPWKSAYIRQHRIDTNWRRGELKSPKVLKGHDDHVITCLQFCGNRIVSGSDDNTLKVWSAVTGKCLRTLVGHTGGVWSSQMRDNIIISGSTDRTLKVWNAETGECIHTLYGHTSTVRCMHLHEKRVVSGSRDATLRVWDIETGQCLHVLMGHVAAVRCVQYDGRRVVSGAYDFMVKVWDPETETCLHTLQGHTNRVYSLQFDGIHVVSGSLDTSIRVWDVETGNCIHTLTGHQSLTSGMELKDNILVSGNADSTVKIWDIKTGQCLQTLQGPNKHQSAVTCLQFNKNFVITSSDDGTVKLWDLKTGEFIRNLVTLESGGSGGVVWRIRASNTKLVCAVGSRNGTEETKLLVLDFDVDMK
# GPR151 activ = activates the human receptor GPR151; PathHunter beta-arrestin GPR151 cells, luminescence; activation, % at 11.2 µM; actives 1% (n = 650,000); AID 1508602; in the data active means activation above about 4.9%
# TEAD-YAP block = TEAD-YAP interaction inhibition; HEK-TIYL cells, TEAD-Gal4/YAP UAS-luciferase luminescence; inhibition, % at 9.12 µM; actives 1.4% (n = 640,000); AID 1259422; in the data active means inhibition above about 32%
# MITF primary = human MITF inhibition, primary screen; O75030; AlphaScreen MITF homodimerization, bead proximity signal; inhibition, % at 2.6 µM; actives 0.91% (n = 650,000); in the data active means inhibition above about 50%
# MITF confirm = confirmation of human MITF inhibitors; shares compounds with MITF primary; AlphaScreen MITF homodimerization, biotin/His-MITF beads; inhibition, % at 2.6 µM; actives 16% (n = 4,700);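 active means inhibition above a cutoff derived from the DMSO control wells, cut at about 28% in these data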;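 further: inhibitors lower the bead chemiluminescence by keeping MITF from dimerizing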
# AlphaScreen intf2 = counter-screen: compounds optically interfering with AlphaScreen | shares compounds with MITF primary | LysRS AlphaScreen counterscreen, signal interference, triplicate | inhibition, % at 2.6 µM | actives 7.6% (n = 4,700) | AID 1259376;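 active means inhibition above a cutoff derived from the DMSO control wells, cut at about 30% in these data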
# Numbers stand for hits; . = inactive; / = no result given. Only some compounds are listed: those with a hit (about 3.5% of all), similar ones and a draw of the others.
SMILES,FBW7 activator,GPR151 activ,TEAD-YAP block,MITF primary,MITF confirm,AlphaScreen intf2
CN1CCN(Cc2cn(-c3ccccc3)nc2-c2ccc3c(c2)OCCO3)CC1,.,.,.,77.3,.,.
Cc1ccc(Nc2nc(N3CCCC3)nc(N3CCCC3)n2)cc1,.,.,.,.,/,/
CC1CCCC(N2CCN(Cc3ccccc3F)CC2)C1 (stereo unspecified),.,.,.,63,.,.
C1=CC2CC1CC2CN1CCN(Cc2ccc3c(c2)OCO3)CC1 (stereo unspecified),.,.,.,58,.,.
CCc1ccccc1NC(=O)CCC(=O)OCC(=O)c1ccc([N+](=O)[O-])cc1,.,.,.,.,/,/
CCOc1ccc(CN2CCN(Cc3cccc4cccnc34)CC2CCO)cc1 (stereo unspecified),.,.,.,.,/,/
O=C(c1ccc(F)cc1)N1CCN(Cc2ccc(F)cc2)CC1,.,.,.,52,.,.
COCCNCCCCOc1ccc(Cl)c(Cl)c1,.,.,.,57,.,.
CCc1ccccc1Nc1nc(-c2cccc(NC(C)=O)c2)cs1,.,.,.,53,.,.
COc1ccc(CN2CCN(S(C)(=O)=O)CC2)cc1,.,.,.,57,.,.
CC(=O)N1CCC(c2[nH]ncc2-c2cc(C)no2)CC1,.,.,.,.,/,/
O=[N+]([O-])c1ccccc1CN1CCC(N2CCN(c3ccccc3)CC2)CC1,.,.,.,83,.,.
O=C(CCC1CCCC1)Nc1ccc(I)cc1,.,.,.,.,/,/
O=C1CN(C(=O)C2CCN(S(=O)(=O)c3cccc(Cl)c3Cl)CC2)CCN1,.,.,.,.,/,/
CCSc1nnc(NC(=O)Cn2cnc3ccccc3c2=O)s1,.,.,.,.,/,/
O=C(CC1Sc2ccccc2NC1=O)Nc1cccc(Cl)c1 (stereo unspecified),.,.,.,.,/,/
COc1ccc(C(=O)Nn2c(C)nc3ccccc3c2=O)cc1,.,.,.,.,/,/
COc1ccc(Nc2nc(N3CCN(c4ccccc4OC)CC3)nc3[nH]ncc23)cc1,.,.,.,.,/,/
Cc1[nH]c2ccccc2c1CCNC(=O)/C(=C/c1ccco1)NC(=O)c1ccc(Br)cc1,.,.,.,.,/,/
CCOC(=O)c1c(NC(C)=O)sc2c(OCC)c(Br)ccc12,.,.,.,.,/,/
Cc1[nH]c(=O)[nH]c1C(=O)CCCCC(=O)OCC(=O)Nc1ccccc1C#N,.,.,.,113,99,76
CCOc1cc(CN2CCN(C3CCCCCC3)CC2)ccc1OC,.,.,.,55,.,.
CC(C)n1cnc2c(NCCc3ccc(O)cc3)nc(Nc3ccc4ncccc4c3)nc21,.,.,39,.,/,/
O=C1OC(c2ccc(Cl)cc2)=N/C1=C/c1ccccc1OC(=O)c1ccc(Br)cc1,.,.,.,.,/,/
C=CCc1ccc(OCCOc2ccc(/C=C3/C(=N)N4N=C(C)SC4=NC3=O)cc2OCC)c(OC)c1,.,.,.,.,/,/
SMILES,FBW7 activator,GPR151 activ,TEAD-YAP block,MITF primary,MITF confirm,AlphaScreen intf2
Oc1ccc(Br)cc1CN1CCN(CC2CC3C=CC2C3)CC1 (stereo unspecified),.,.,.,.,/,/
CCC(C)c1ccccc1OCCCN1CCN(C)CC1 (stereo unspecified),.,.,.,60,.,.
CCOC(=O)c1ccc(N2N=C(C)/C(=C/c3ccc(OC(=O)CC)c(OC)c3)C2=O)cc1,.,.,.,.,/,/
O=C(CN1C(=O)COc2ccc(Cl)cc21)NC1CCCCCC1,.,.,.,.,/,/
CC(c1ccccn1)N(CCN(C)C)C(=S)Nc1cccc(F)c1 (stereo unspecified),.,.,.,88,42,96
CCCCSc1nc2sc3c(c2c(=O)n1CC1CCCCC1)CCc1ccccc1-3,.,.,.,.,/,/
COc1cccc(CN2CCN(C(=O)C3CC3)[C@@H](C)C2)c1,.,.,.,62,.,.
CC1CCN(CC(=O)N(C)C2(c3ccccc3Cl)CCCCC2=O)CC1 (stereo unspecified),.,.,.,90,.,.
CC1CCC(N2CCN(CC3CC=CCC3)CC2)CC1 (stereo unspecified),.,.,.,62,.,.
Nc1nc(SCC(=O)Nc2cc([N+](=O)[O-])ccc2F)n[nH]1,.,.,.,51,.,.
O=C1C(=O)N(CCOCCO)C(c2cccs2)/C1=C(\O)c1ccc(F)cc1 (stereo unspecified),.,.,.,55,.,.
COc1ccc(C(=O)CSc2nnc(-c3ccc4c(c3)OCO4)o2)cc1OC,.,.,.,86,.,.
CCn1c(C)cc(/C=C/c2oc3ccccc3[n+]2CC)c1C,.,.,.,.,/,/
C=CCN(CC=C)CCOc1ccc(C(=O)OC)cc1,.,.,.,51,.,.
Cc1ccc(C(=O)NN(C)C)o1,.,.,.,90.8,.,.
COc1ccc(CN2CCN(CC3CC4C=CC3C4)CC2)c(OC)c1 (stereo unspecified),.,.,.,72,.,.
CCCCC[C@H](O)/C=C/[C@H]1C=CC(=O)[C@@H]1CCCCCCC(=O)NCCCCCNC(=O)CCCCC1SC[C@@H]2NC(=O)N[C@H]12 (stereo partly specified),/,.,/,124,123,101
COc1cc(CO)ccc1OCC(=O)NC(C)(C)C,.,.,.,.,/,/
O=C(Nc1ccc(N2CCOCC2)cc1)c1csc(N2CCCC2CO)n1 (stereo unspecified),.,.,.,.,/,/
CN(C(=S)NC(=O)c1ccco1)c1ccccc1,.,.,.,.,/,/
CCOC(=O)N1CCN(Cc2cn3ccccc3n2)CC1,.,.,.,61,.,.
Cc1ccc(CN2CCC(C(=O)N3CCc4ccccc4C3)CC2)o1,.,.,.,54,.,.
CC(C)c1ccc(OCC(O)CN2CCN(C(=O)c3ccccc3)CC2)cc1 (stereo unspecified),.,.,.,.,/,/
COc1cc(CN2CCN(Cc3cccc(Br)c3)CC2)cc2c1OCO2,.,.,.,65,.,.
COCc1cc(C)nc(N/N=C/c2ccc(-c3cccc([N+](=O)[O-])c3)o2)c1C#N,.,.,.,.,/,/
SMILES,FBW7 activator,GPR151 activ,TEAD-YAP block,MITF primary,MITF confirm,AlphaScreen intf2
Cc1cccc(NC(=S)NC(=O)c2cccc(Br)c2)n1,.,.,.,.,/,/
CC(C)(NC(=S)Nc1ccccc1)c1ccncc1,.,.,.,.,/,/
O=C(C1CCCN(Cc2cccc([N+](=O)[O-])c2)C1)N1CCc2ccccc2C1 (stereo unspecified),.,.,.,51,.,.
CCCCNC(=O)c1cc(-c2cccc(OC)c2)on1,.,.,.,.,/,/
Cc1ccc(NC(=O)C(Cc2c[nH]c3ccccc23)NC(=O)OC(C)(C)C)cc1 (stereo unspecified),.,.,.,62,.,.
COc1cc(OC)c(OC)cc1CN1CCCN(C)CC1,.,.,.,.,/,/
Cc1cc(C)c(C#N)c(SC/C=C/CSc2nc(C)cc(C)c2C#N)n1,.,.,.,.,/,/
Clc1cc(Br)ccc1OCCCCN1CCNCC1,.,.,.,55.6,.,.
O=C(CNC(=O)Cc1ccccc1)NCC(=O)OCc1ccccc1,.,.,.,.,/,/
O=C1C(=O)N(CCN2CCOCC2)C(c2cccs2)/C1=C(/O)c1ccc(F)cc1 (stereo unspecified),.,.,.,.,/,/
O=C(CNCCN1CCOCC1)N1CCc2ccccc2C1,.,.,.,70.7,.,.
COC(=O)c1ccccc1NC(=O)CSc1nc2ccsc2c(=O)n1Cc1ccccc1,.,.,.,.,/,/
